Compounds with a hit are over-represented: about 6.6% of the library has one in this group of screens.
PTAP TSG101 blk: qHTS Assay for Iinhibitors of HIV-1 Budding by Blocking the Interaction of PTAP/TSG101; Tumor susceptibility gene 101 protein (Homo sapiens), Q99816; Fluorescence polarization, FITC-PTAP peptide / Tsg101 binding; Potency, µM (highest dose often 115 µM), for the others: top-dose activity change, negative = inhibition, most hits filed as inhibitors; 340,000 tested, under 10 active; active means well fitted inhibition curve with a large enough effect in the main read-out, with a control signal flat, not every such curve was filed as active; inconclusive means small, poorly fitted or top-dose-only effect, or effect the other way, or a change in a side signal; inactive means no such curve, though single readings can be large or run the other way; further: % of control where 0% means no effect
Target sequence (Q99816 whole entry, looked up): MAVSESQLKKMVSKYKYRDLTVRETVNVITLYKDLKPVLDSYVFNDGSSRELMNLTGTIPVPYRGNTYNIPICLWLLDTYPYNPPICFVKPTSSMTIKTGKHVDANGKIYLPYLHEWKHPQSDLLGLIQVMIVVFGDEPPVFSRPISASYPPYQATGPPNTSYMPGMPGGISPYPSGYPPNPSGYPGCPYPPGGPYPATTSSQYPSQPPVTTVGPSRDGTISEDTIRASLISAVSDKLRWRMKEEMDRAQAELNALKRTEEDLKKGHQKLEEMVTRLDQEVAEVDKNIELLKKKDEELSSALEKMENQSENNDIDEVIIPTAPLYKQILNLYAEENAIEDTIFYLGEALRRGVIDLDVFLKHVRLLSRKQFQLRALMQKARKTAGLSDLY
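Steps: Tsg101 binding domain dispensed (10 uM final), compounds pinned in DMSO, FITC-labeled PTAP-motif peptide added (50 nM final); after 20 min binding at room temperature, polarization measured.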
KB-3-1 cytotox: qHTS assay for MDR1-selective chemotherapeutics: Primary screen using the parental adenocarcinoma cell KB-3-1 | KB-3-1 viability, CellTiter-Glo ATP luminescence, 72 h | Potency, µM (titrated, usually from 46.1 µM), most hits filed as cytotoxic | hit rate 1.4% among 400,000 | AID 1347075, 2019; further: on the % scale 0 is the no-effect control and ±100 the full control effect; nearly all actives have a fitted effect of over 60% in size
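KB-3-1 cells, DMEM (no phenol red) + 10% FBS; compound by pin transfer, 72 h, 37 °C. Readout: CellTiter-Glo luminescence after 10 min. Data normalized, curve-fitted.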
MCF10A rereplic: A quantitative high throughput screen for small molecules that induce DNA re-replication in MCF 10a normal breast cells; MCF 10A DNA re-replication, Hoechst nuclear intensity, 48 h; AID 624296, 2012; hit rate 2.9% among 350,000; Potency, µM (top dose mostly 46.1 µM), inactives show top-dose activity, positive = re-replication, usual class: activators; further: % of control where 0% means no effect; nearly all actives have a fitted effect of over 50% in size
RGS4 inh: Inhibitors of Regulator of G Protein Signaling (RGS) 4: qHTS; Potency, µM (series often up to 114 µM), inactives show top-dose activity change, negative = inhibition, usual class: inhibitors; Regulator of G-protein signaling 4 (Homo sapiens), P49798; Transcreener GDP fluorescence polarization, RGS4-accelerated GTP hydrolysis; hit rate 0.039% among 390,000; AID 504845, 2011; further: on the % scale 0 is the no-effect control and ±100 the full control effect; nearly all actives have a fitted effect of over 75% in size
Target sequence (P49798 whole entry, looked up): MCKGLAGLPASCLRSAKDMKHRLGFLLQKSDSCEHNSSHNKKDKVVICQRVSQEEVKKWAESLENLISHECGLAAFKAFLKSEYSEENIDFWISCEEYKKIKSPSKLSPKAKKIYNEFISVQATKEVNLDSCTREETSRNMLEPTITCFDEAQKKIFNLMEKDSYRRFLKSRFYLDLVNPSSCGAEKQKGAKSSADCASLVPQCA
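MLSMR compounds (23 nl, pin-transferred) preincubated 10 min at room temperature with a 500nM (2x) first reagent, then RGS4 at 900nM (2x) plus Transcreener GDP mix added; fluorescence polarization (620/688 nm) read before and after 90 min at 30 °C.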
KB-V1 MDR tox: qHTS assay for MDR1-selective chemotherapeutics: Primary screen using the drug-selected MDR subline cells KB-V1; KB-V1 MDR cells viability, CellTiter-Glo, 72 h; Potency, µM (highest dose often 46.1 µM), hits mostly cytotoxic; hit rate 3.4% among 400,000; AID 1347076, 2019; further: on the % scale 0 is the no-effect control and ±100 the full control effect; nearly all actives have a fitted effect of over 60% in size
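Potencies derive from concentration-effect curves fitted to normalized luminescence (CellTiter-Glo) of KB-V1 cells treated for 72 h at 37 degrees C in phenol-red-free DMEM containing 10% FBS.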
SW480 rereplic: A quantitative high throughput screen for small molecules that induce DNA re-replication in SW480 colon adenocarcinoma cells; SW480 DNA re-replication, Hoechst DNA content imaging, 48 h; Potency, µM (doses to about 46.1 µM), inactives show at the highest dose re-replication activation, usual class: activators; hit rate 1.8% among 340,000; further: % of control where 0% means no effect; nearly all actives have a fitted effect of over 55% in size
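Compounds, transferred as 23 nL by pin tool, were incubated with cells for 48 hr; DNA content per nucleus was then quantified by Hoechst staining and fluorescence plate imaging.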
* = called active by the depositor; i = inactive; u = inconclusive; x = not tested or not shown; ! = not active in a repeat; [ ] = dose if it differs, or a comment. Unless noted, the call rests on the fitted dose curve; in most records, active means well fitted curve in the direction sought with a large enough effect; inconclusive means small, poorly fitted or top-dose-only effect, or another doubt; inactive means no such curve, though single readings can be large; an effect the other way counts as inactive or inconclusive. Potency means the concentration at half of the fitted maximal effect.

SMILES | PTAP TSG101 blk | KB-3-1 cytotox | MCF10A rereplic | RGS4 inh | KB-V1 MDR tox | SW480 rereplic
COc1ccc(-n2nc([N+](=O)[O-])c(=NCc3ccc4c(c3)OCO4)n2O)cc1 | -1% | i | -2% | -2% | 21µM* | -1%
Cc1ccc(S(=O)(=O)C2(C(=O)NC3CCCC3)CC2)cc1 | -7% | i | 9% | -4% | i | -13%
Cc1ccc(C2(C)NC(=O)N(CC(=O)Nc3ccc(-c4nc5ccc(C)cc5s4)cc3)C2=O)cc1 (stereo not given) | -3% | i | 18µM* | 17%[11.4 µM] | i | 636%
O=C1CC(N2CCCCCC2)C(=O)N1c1ccc2c(c1)OCO2 (stereo not given) | -6% | i | 15µM* | -10% | i | -1%
Cc1ccc(C)c(NC(=O)c2nc(S(C)(=O)=O)ncc2N(Cc2ccc(C(C)(C)C)cc2)Cc2ccco2)c1 | x | i | x | -9% | i | x
C=CCC1(C)C(=O)N(c2ccccc2)c2ccccc21 (stereo not given) | -1% | i | -1% | 15% | i | -698%
COc1cc2c[n+](C)c3c4ccccc4ccc3c2cc1OC | -2% | 9.2µM* | -8% | -11% | u | u
Cc1ccc(C(=O)NCC(=O)OCC(=O)c2ccc3ccccc3c2)cc1 | x | i | x | 1% | i | x
CCCCN(C(=O)NC(=O)Nc1nc2ccc(OC)cc2s1)S(C)(=O)=O | -5% | u | -8% | 2% | 9.2µM* | u
COc1cc(N(C)C)c(OC)cc1/C=C1\C=Cc2ccccc21 | x | i | x | x | i | x
Cc1cccc2cc(C#N)c(NCCNS(=O)(=O)c3ccccc3)nc12 | 4% | i | 21µM* | 7% | u | u
COc1ccc(CCn2c3c(c(=O)[nH]c2=S)CN(c2ccccc2)CN3)cc1OC | x | x | x | -14% | x | x
CC1OC(C2CCCCC2)Cc2[nH]c(=S)[nH]c(=O)c21 (stereo not given) | x | i | x | x | u | x
O=c1[nH]c2ccccc2nc1-c1c[nH]c2ccccc12 | -8% | i | 25% | -4% | i | 0.73µM*
CC(=O)c1ccc(N2CCN(C(=O)c3ccc4c(c3)OCO4)CC2)cc1 | -1% | x | 5% | 0% | x | -8%
CN(C)C(=O)c1ccc(-c2n[nH]c(=O)c3ccccc23)cc1 | -2% | i | 0.82µM* | 24% | i | -2%
Cc1cc(N2CCN(C/C=C/c3ccccc3)CC2)n2ncnc2n1 | -5% | i | -7% | 2% | 9.2µM* | -11%
CCOc1ccc(-c2nnc(SCC(=O)NCc3ccc(Cl)cc3)o2)cc1 | x | i | x | -5% | i | x
C/C(=N\NC(=O)c1ccccc1)c1nc2ccccc2n1C | -3% | i | 7% | -26% | u | 13µM*
Cc1ccc(C)c(S(=O)(=O)N2CCCCC2CCNC(=O)C(=O)NCc2ccco2)c1 (stereo not given) | -1% | u | u | 2% | 9.2µM* | u
Cc1ccc(NC(=O)C2=C(c3ccccc3)S(=O)(=O)CCS2(=O)=O)cc1 | 1% | u | u | u | u | 2.1µM*
Nc1nc2cc3c(cc2cc1C(=O)NCc1ccc(F)cc1)OCO3 | x | 7.3µM* | x | x | i | x
O=c1[nH]c(=O)n([C@@H]2C[C@H](O)[C@H](CO)O2)cc1I | x | x | 6%[20.6 µM] | x | x | -13%[20.6 µM]
COc1ccc(C2(C)CC(C)(C)Nc3ccccc32)cc1 (stereo not given) | -2% | i | -6% | -11% | i | -2%
COc1cc(-c2c(-c3ccc4c(c3)OCO4)noc2-c2ccsc2)cc(OC)c1OC | x | i | x | x | i | x
SMILES | PTAP TSG101 blk | KB-3-1 cytotox | MCF10A rereplic | RGS4 inh | KB-V1 MDR tox | SW480 rereplic
Oc1[nH]c2ccccc2c1C=Nc1ccc2c(c1)OCCO2 | -1% | i | u | -21% | 16µM* | -6%
C=CCN(C(=O)C1CC(=O)N(C2CCCC2)C1)c1nc(-c2ccc(S(C)(=O)=O)cc2)cs1 (stereo not given) | -6% | 18µM* | 18% | -16% | 2.9µM* | -9%
COc1ccc(N)cc1-n1c(C)ccc1C | -12% | i | 4% | -19% | u | 0.52µM*
CC(C)Cn1c(/C=N/Nc2nc3ccccc3[nH]2)nc2ccccc21 | 6% | 16µM* | 10% | 4% | u | u
O=C(C=Cc1ccccn1)c1ccccc1 | 1% | u | 3.3µM* | u | i | u
COc1ccc(OCc2cc(C(=O)NC(C)Cc3cccnc3)no2)c(Cl)c1 (stereo not given) | -2% | i | 9% | 9% | u | 8.2µM*
Cc1ccc(-c2cc(C(=O)NCC(c3ccccc3)N(C)C)c3ccccc3n2)o1 (stereo not given) | 4% | i | u | 16% | i | 26µM*
CCN(CC)S(=O)(=O)c1cccc(C(=O)NCC(c2ccccc2)N(C)C)c1 (stereo not given) | 1% | i | u | 41% | u | -3%
Cc1ccc(-n2c(=O)c3ccc(C(=O)NCc4ccccc4Cl)cc3n(Cc3cccc(F)c3)c2=O)cc1 | x | i | x | 6% | i | x
CCN(CC)c1ccc2nc3c(=O)n(C)c(=O)n(C)c3nc2c1 | x | x | x | 6% | x | x
Cc1nn2c(=O)cc(COc3ccc(/C=C(\C#N)C(=O)Nc4ccc(F)cc4)cc3)nc2s1 | x | i | x | -38% | i | x
CCc1ccc(-n2nc(C)c3c(C(=O)Nc4cc(OC)cc(OC)c4)cc(C)nc32)cc1 | x | i | x | 5% | i | x
CC(c1ccccc1)N(CCC(c1ccccc1)C1CCOC(C)(C)C1)C(=O)c1ccco1 (stereo not given) | -3% | i | 16µM* | -15% | 9.2µM* | -2%
Cc1ccccc1NC(=O)N1CCCC(c2nc(-c3ccc(F)cc3)no2)C1 (stereo not given) | -4% | i | 3% | 7% | 15µM* | 5%
COc1ccc(NC(=O)CC2C(=O)N(C)C(=S)N2Cc2ccc3c(c2)OCO3)cc1 (stereo not given) | 0% | i | 5% | -16% | 15µM* | u
O=S(=O)(c1ccc(Cl)s1)N1CCN(c2ncccn2)CC1 | -5% | i | 18µM* | -15% | i | 7%
Cc1ccc(-n2nc(C)c3c(-c4cccs4)c(C#N)c(N)nc32)cc1 | -4% | i | 8.2µM* | 16% | u | u
Cc1cc(Nc2ccc(Cl)cc2)n(-c2cccc(Cl)c2)n1 | -3% | u | 26µM* | 0%[11.4 µM] | u | u
Cn1cnnc1SC1c2cccc3cccc(c23)C1NS(=O)(=O)c1ccc(Cl)cc1 (stereo not given) | 0% | i | -6% | 12% | 12µM* | 3%
